This note sets out measurements from PubChem BioAssay (Tox21).

Records with an inconclusive call do not appear. Unmarked numbers belong to inactive results. Activity calls are given as the source filed them. Unless noted, the call rests on the fitted dose curve; in most records, active means well fitted cell-killing curve with a large enough effect in the repeat runs; inconclusive means weak or mixed curves; inactive means no such curve, though single readings can be large or run the other way.
On the % scale 0 is the no-effect control and ±100 the full control effect.

Peroxisome proliferator-activated receptor delta (Homo sapiens), sequence (Q03181 whole entry, looked up): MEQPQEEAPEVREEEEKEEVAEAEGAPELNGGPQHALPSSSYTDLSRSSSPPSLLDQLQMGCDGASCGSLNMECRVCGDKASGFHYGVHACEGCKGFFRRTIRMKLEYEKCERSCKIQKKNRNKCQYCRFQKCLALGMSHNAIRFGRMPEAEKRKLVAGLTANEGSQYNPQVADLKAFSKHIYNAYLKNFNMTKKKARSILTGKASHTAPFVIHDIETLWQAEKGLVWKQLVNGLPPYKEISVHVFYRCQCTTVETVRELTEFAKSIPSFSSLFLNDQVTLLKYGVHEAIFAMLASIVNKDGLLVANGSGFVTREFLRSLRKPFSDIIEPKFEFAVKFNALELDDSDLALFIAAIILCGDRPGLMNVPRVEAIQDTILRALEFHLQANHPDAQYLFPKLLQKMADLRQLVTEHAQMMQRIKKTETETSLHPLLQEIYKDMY
Bile acid receptor (Homo sapiens), sequence (Q96RI1 whole entry, looked up): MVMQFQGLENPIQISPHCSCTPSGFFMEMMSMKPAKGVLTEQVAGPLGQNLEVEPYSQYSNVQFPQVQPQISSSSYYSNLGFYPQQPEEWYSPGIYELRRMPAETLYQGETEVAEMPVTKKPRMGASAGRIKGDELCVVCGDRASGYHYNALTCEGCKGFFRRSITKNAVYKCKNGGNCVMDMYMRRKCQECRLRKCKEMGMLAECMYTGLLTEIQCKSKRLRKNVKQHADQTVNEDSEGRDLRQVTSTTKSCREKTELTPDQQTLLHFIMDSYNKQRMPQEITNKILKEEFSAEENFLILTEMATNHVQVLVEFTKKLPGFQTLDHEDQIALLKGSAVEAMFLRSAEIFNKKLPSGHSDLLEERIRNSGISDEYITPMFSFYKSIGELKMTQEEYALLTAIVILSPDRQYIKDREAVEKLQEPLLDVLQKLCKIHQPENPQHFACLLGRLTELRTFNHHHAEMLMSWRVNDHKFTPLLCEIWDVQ

Tested on in one test: not listed separately
Nature of the test: qHTS assay to identify small molecule antagonists of the peroxisome proliferator-activated receptor delta (PPARd) signaling pathway - cell viability counter screen (AID 743213). Further: nearly all actives have a fitted effect of over 50% in size. As to conditions: PPARd-bla HEK293H viability, CellTiter-Glo luminescence, 17 h; series mostly up to 62 µM; viability change, negative = cytotoxic: at the top concentration. The gist of the method:
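PPARd-bla HEK293H cells (3000/well) got compound plus 300 nM L165041 agonist for 17 h at 37 C. Viability in the same wells came from CellTiter-Glo luminescence after 30 min at room temperature.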
(In qHTS, concentration-response curves come from the screen itself.)
Turning to `N#Cc1ccc(N(CC(N)=O)CC(F)(F)F)cc1C(F)(F)F`, the “viability change, negative = cytotoxic” value is -25.5%.
With `c1ccc(Nc2ccc(Nc3ccccc3)cc2)cc1`, the “viability change, negative = cytotoxic” value was 4.18%.
As to `CCN(CC)Cc1nccn1-c1ccc([N+](=O)[O-])cc1C(=O)c1ccccc1Cl`, the “viability change, negative = cytotoxic” value was 4.19%.
Still for that read-out and setting: the result for `[C-]1=CC=CC1.[Cl][Zr+2][Cl].c1cc[cH-]c1` reads -0.21% [at 80.4 µM].
Take `C1=CCC=C1`: the “viability change, negative = cytotoxic” value was 0.876%.
On the same count and under the same terms, the result for `CCOP(=O)(Sc1ccccc1)Sc1ccccc1` reads 3.55%.
The same measure, in the same setting: the result for `O=S(=O)(O)F` reads -1.01% [at 80.4 µM]; that for `O=[N+]([O-])c1ccc(Cl)c(Cl)c1Cl`, 3.21%; that for `CSC(C)(C)/C=N/O`, 5.58%.
For the molecule `CCNS(=O)(=O)C(F)(F)C(F)(F)C(F)(F)C(F)(F)C(F)(F)C(F)(F)C(F)(F)C(F)(F)F`, the “viability change, negative = cytotoxic” value is -13.9%.
Same read-out and setting: the result for `CCN(CC)CCc1c[nH]c2ccccc12` reads -2% [at 80.4 µM]; that for `CNC(=O)O/N=C(\C)C(C)S(C)(=O)=O` (stereo not given), -5.28% [at 765 µM].
Still for that read-out and setting: the result for `CC(Cl)CCl` (stereo not given) reads 12.7%; that for `Cc1ccc(C)c2ccccc12`, 1.88%; that for `CC1CN1` (stereo not given), -11.6%.
On the same count and under the same terms, the result for `c1cc[n+]2c(c1)-c1cccc[n+]1CC2` reads 4.82%; that for `O=C(Nc1ccc(F)cc1F)c1cccnc1Oc1cccc(C(F)(F)F)c1`, -23.6% [at 80.4 µM].
With `CCN(CC)CCN1C(=O)CN=C(c2ccccc2F)c2cc(Cl)ccc21`, the “viability change, negative = cytotoxic” value was -0.359%.
`ClCBr`: the “viability change, negative = cytotoxic” value is 5.52% [at 80.4 µM].
The same measure, in the same setting: the result for `CC#C[C@]1(O)CC[C@H]2[C@@H]3C[C@H](C)C4=CC(=O)CC[C@]4(C)[C@H]3CC[C@@]21C` reads -11%.
Same read-out and setting: the result for `COc1ccc2[nH]cc(CCN(C(C)C)C(C)C)c2c1` reads 2.23% [at 80.4 µM]; that for `CC(C)Br`, -0.394%; that for `O=[N+]([O-])c1ccccc1-c1ccccc1`, 20%.
`CC(C)C(Br)C(=O)NC(N)=O` (stereo not given): the “viability change, negative = cytotoxic” value was -7.53%.
Same read-out and setting: the result for `CC[C@]1(O)CC[C@H]2[C@@H]3CCC4=CCCC[C@@H]4[C@H]3CC[C@@]21C` reads -21.3%.
On to `CCC1(CC)C(=O)N=C(O)NC1=O`, for which the “viability change, negative = cytotoxic” value is -33.6%.
Take `CC(C)NCC(O)c1ccccc1Cl` (stereo not given): the “viability change, negative = cytotoxic” value is 0.466%.
Same read-out and setting: the result for `NC1CCC(CC2CCC(N)CC2)CC1` (stereo not given) reads -12.1%; that for `C=Cc1cccc(CCl)c1`, -1.71% [at 80.4 µM].

The target in the next test is Peroxisome proliferator-activated receptor delta (Homo sapiens) (UniProt Q03181). Description: qHTS assay to identify small molecule antagonists of the peroxisome proliferator-activated receptor delta (PPARd) signaling pathway (AID 743215; active means well fitted inhibition curve with a large enough effect in the signal ratio in the repeat runs, not every such curve was filed as active; the % refers to the signal ratio;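 further: cells stimulated with agonist L165041 at 300 nM final during compound exposure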; further: potency means the concentration at half of the fitted maximal effect). As to conditions: HEK293H PPARd-UAS-bla, beta-lactamase FRET ratio, antagonist, 17 h; series mostly up to 62 µM; ratio activity, negative = inhibition: at the top concentration. The procedure, abridged:
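PPARd-bla HEK293H cells (UAS-bla reporter) preincubated 5 h, then given compound plus 300 nM final L165041 agonist for 17 h at 37 C. Beta-lactamase activity read by LiveBLAzer B/G FRET substrate fluorescence after 2 h at room temperature.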
As to `N#Cc1ccc(N(CC(N)=O)CC(F)(F)F)cc1C(F)(F)F`, the “ratio activity, negative = inhibition” value is 4.58%.
Still for that read-out and setting: the result for `c1ccc(Nc2ccc(Nc3ccccc3)cc2)cc1` reads -9.34%.
For `CCC[CH2][Sn]([CH2]CCC)([O]C(C)=O)[O]C(C)=O`, the Potency is 19.7 µM (active).
As to `COc1cnc(OC)n2nc(NS(=O)(=O)c3c(OCC(F)F)cccc3C(F)(F)F)nc12`, the “ratio activity, negative = inhibition” value is -2.95%.
Same read-out and setting: the result for `CCN(CC)Cc1nccn1-c1ccc([N+](=O)[O-])cc1C(=O)c1ccccc1Cl` reads 7.79%; that for `Nc1ccc(Cl)cc1C(=O)c1ccccc1F`, 16%; that for `CCOP(=O)(Sc1ccccc1)Sc1ccccc1`, -8.19%.
Turning to `O=S(=O)(O)F`, the “ratio activity, negative = inhibition” value is 11.8% [at 80.4 µM].
For `O=[N+]([O-])c1ccc(Cl)c(Cl)c1Cl`, the “ratio activity, negative = inhibition” value is 13.5%.
Still for that read-out and setting: the result for `CSC(C)(C)/C=N/O` reads -0.0437%; that for `CCNS(=O)(=O)C(F)(F)C(F)(F)C(F)(F)C(F)(F)C(F)(F)C(F)(F)C(F)(F)C(F)(F)F`, -12.2%.
On the same count and under the same terms, the result for `CNC(=O)O/N=C(\C)C(C)S(C)(=O)=O` (stereo not given) reads 8.58% [at 765 µM].
The same measure, in the same setting: the result for `CC(Cl)CCl` (stereo not given) reads 11.3%.
On to `Cc1ccc(C)c2ccccc12`, for which the “ratio activity, negative = inhibition” value is -5.85%.
The same measure, in the same setting: the result for `COC(=O)c1ccccc1S(=O)(=O)NC(=O)Nc1nc(C)nc(OC)n1` reads 10.5%.
Same read-out and setting: the result for `CC1CN1` (stereo not given) reads -11.2%; that for `c1cc[n+]2c(c1)-c1cccc[n+]1CC2`, 1.06%.
Still for that read-out and setting: the result for `ClSC(Cl)(Cl)Cl` reads 14.3%; that for `O=C(Nc1ccc(F)cc1F)c1cccnc1Oc1cccc(C(F)(F)F)c1`, 5.75% [at 80.4 µM].
`CCC(C)c1cccc(C(C)CC)c1O` (stereo not given): the “ratio activity, negative = inhibition” value was 14.6%.
Same read-out and setting: the result for `CCN(CC)CCN1C(=O)CN=C(c2ccccc2F)c2cc(Cl)ccc21` reads 2.95%; that for `ClCBr`, 5.49% [at 80.4 µM]; that for `COc1ccc2[nH]cc(CCN(C(C)C)C(C)C)c2c1`, 1.05% [at 80.4 µM].
For `O=c1c2ccccc2c(=O)c2c1cc(Cl)c1[nH]c3c([nH]c12)c(Cl)cc1c(=O)c2ccccc2c(=O)c13`, the “ratio activity, negative = inhibition” value is -2.1%.
In the case of `CC(C)C(Br)C(=O)NC(N)=O` (stereo not given), the “ratio activity, negative = inhibition” value was -9.09%.
Still for that read-out and setting: the result for `CC[C@]1(O)CC[C@H]2[C@@H]3CCC4=CCCC[C@@H]4[C@H]3CC[C@@]21C` reads -6.53%.
Same read-out and setting: the result for `CCC1(CC)C(=O)N=C(O)NC1=O` reads -12.1%; that for `CC(C)NCC(O)c1ccccc1Cl` (stereo not given), 2.86%.
For the molecule `CC(C)N(C(=O)SC/C(Cl)=C/Cl)C(C)C`, the “ratio activity, negative = inhibition” value is 10.1% [at 80.4 µM].
Still for that read-out and setting: the result for `NC1CCC(CC2CCC(N)CC2)CC1` (stereo not given) reads 12.1%.

The next test concerns the target Bile acid receptor (Homo sapiens) (UniProt Q96RI1). Description: qHTS assay to identify small molecule antagonists of the farnesoid-X-receptor (FXR) signaling pathway (AID 743217; active means well fitted inhibition curve with a large enough effect in the signal ratio in the repeat runs, not every such curve was filed as active; the % refers to the signal ratio). As to conditions: HEK293T FXR-UAS-bla, beta-lactamase ratio, CDCA-stimulated, 16 h; series mostly up to 62.6 µM; activity change, negative = inhibition: at the top concentration. The procedure, abridged:
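FXR-UAS-bla HEK 293T cells (beta-lactamase reporter) given compound plus chenodeoxycholic acid (50 uM final), 16 h at 37C. LiveBLAzer B/G FRET substrate added for 2 h at room temperature; fluorescence read.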
With `N#Cc1ccc(N(CC(N)=O)CC(F)(F)F)cc1C(F)(F)F`, the “activity change, negative = inhibition” value is 5.09%.
The same measure, in the same setting: the result for `Nc1ccc(Cl)cc1C(=O)c1ccccc1F` reads -9%.
The same measure, in the same setting: the result for `CCOP(=O)(Sc1ccccc1)Sc1ccccc1` reads -10.3%; that for `CCNS(=O)(=O)C(F)(F)C(F)(F)C(F)(F)C(F)(F)C(F)(F)C(F)(F)C(F)(F)C(F)(F)F`, 1.14%.
The same measure, in the same setting: the result for `CCN(CC)CCc1c[nH]c2ccccc12` reads -15.1% [at 81.1 µM]; that for `CNC(=O)O/N=C(\C)C(C)S(C)(=O)=O` (stereo not given), -8.85% [at 765 µM].
With `Cc1ccc(C)c2ccccc12`, the “activity change, negative = inhibition” value is 0.583%.
Still for that read-out and setting: the result for `COC(=O)c1ccccc1S(=O)(=O)NC(=O)Nc1nc(C)nc(OC)n1` reads 3.22%; that for `CCN(CC)CCN1C(=O)CN=C(c2ccccc2F)c2cc(Cl)ccc21`, -3.83%; that for `ClCBr`, 3.07% [at 81.1 µM].
Still for that read-out and setting: the result for `CC(C)Br` reads 2.77%; that for `O=c1c2ccccc2c(=O)c2c1cc(Cl)c1[nH]c3c([nH]c12)c(Cl)cc1c(=O)c2ccccc2c(=O)c13`, 0.525%.
On the same count and under the same terms, the result for `CC(C)C(Br)C(=O)NC(N)=O` (stereo not given) reads -2.37%.
As for `CC(C)N(C(=O)SC/C(Cl)=C/Cl)C(C)C`, the “activity change, negative = inhibition” value is -5.09% [at 81.1 µM].
On the same count and under the same terms, the result for `NC1CCC(CC2CCC(N)CC2)CC1` (stereo not given) reads -6.72%; that for `C=Cc1cccc(CCl)c1`, 3.63% [at 81.1 µM].
